Abeta yeast res – qHTS for compounds that reverse cellular toxicity of Amyloid beta (A-beta) peptide in yeast: Primary Screen | hit rate 0.063% among 410,000 | yeast expressing A-beta42, growth rescue, OD600, 48 h; response scale: 0% DMSO, 100% iron-clioquinol control | Potency, µM (series often up to 46.1 µM), hits mostly activators | AID 1347071, 2019; further: nearly all actives have a fitted effect of over 55% in size
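Yeast A-beta toxicity model in growth medium with pinned compounds, 48 h at 30 C; growth read as absorbance at 600 nm. Normalized to FeCl3/clioquinol equimolar mix (positive) and DMSO (negative).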
TDP43 rescue – qHTS of TDP-43 Inhibitors; TDP-43 expressing yeast growth rescue, BacTiter-Glo, 24 h; Potency, µM (doses to about 46.1 µM), hits mostly activators; hit rate 1.8% among 410,000; AID 652104, 2013; further: nearly all actives have a fitted effect of over 50% in size
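Cell-based yeast growth screen: TDP-43 expression induced in galactose, inoculum OD600=0.02 after raffinose pregrowth to mid-log. Read-out BacTiter-Glo luminescence at 24 hr, 30 deg C; inhibition of toxicity seen as signal increase.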
FUS yeast rescue – qHTS for Suppressors of FUS Proteinopathy: Primary screen using FUS-linked yeast assay. S. cerevisiae FUS-expressing, growth rescue, OD600, 24 h. Potency, µM (series often up to 76.6 µM), hits mostly activators. hit rate 0.24% among 390,000. AID 1347120, 2019; further: nearly all actives have a fitted effect of over 55% in size
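Steps: raffinose overnight preculture; dilution to OD 0.005 in 2% galactose minimal medium; compound addition (concentration series); 24hr at 30C, 99% humidity; absorbance read at 600 nm.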
aSyn yeast inh – qHTS of alpha-syn Inhibitors; Yeast expressing alpha-synuclein, growth rescue, BacTiter-Glo, 24 h; Potency, µM (highest dose often 46.1 µM), hits mostly activators; hit rate 0.14% among 370,000; AID 652106, 2013; further: nearly all actives have a fitted effect of over 65% in size
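Galactose-induced alpha-syn yeast (OD600=0.02, raffinose-pregrown) + pinned cpd, 24 hr, 30 deg C; growth by BacTiter-Glo luminescence. Growth restoration scores as activation.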
Of the large screens only hits and unclear results are named; the others gave an inactive call. An excerpt weighted towards active compounds, which were near 2.1% of everything screened. The call rests on the fitted dose curve; in most records, active means well fitted curve in the direction sought with a large enough effect; inconclusive means small, poorly fitted or top-dose-only effect, or another doubt; inactive means no such curve, though single readings can be large; an effect the other way counts as inactive or inconclusive.

COc1ccccc1C(=O)Nc1nsc(-c2ccccc2)n1	TDP43 rescue 12.6µM
Cc1cccc(OCC(=O)N/N=C/CC(C)c2ccccc2)c1C (stereo unspecified)	none (no result: FUS yeast rescue)
O=C(/C=C/c1ccccc1)Nc1cccnc1Cl	TDP43 rescue 7.9µM
CC1CCN(S(=O)(=O)c2ccc(C(=O)Nc3nnc(C4CC4)o3)cc2)CC1	Abeta yeast res 13µM, TDP43 rescue inconclusive, FUS yeast rescue inconclusive, aSyn yeast inh 18µM
COc1nccnc1NS(=O)(=O)c1ccc(NC(=O)c2ccc(F)cc2)cc1	none
O=c1c2ccccc2nnn1COc1cccc2ccccc12	TDP43 rescue 13µM, aSyn yeast inh inconclusive
COc1ccc(OCc2nc3ccccc3n2C(C)c2ccccc2)cc1 (stereo unspecified)	Abeta yeast res inconclusive, TDP43 rescue 13µM (no result: aSyn yeast inh)
CC1=C(C(=O)N(C(C)C)C(C)C)CC(CC(=O)NCc2cccc3ccccc23)C(=O)N1Cc1ccccc1 (stereo unspecified)	none
Cc1cnc([N+](=O)[O-])n1CCOC(=O)NC(=O)c1cccc(F)c1	none
Cc1cc(OC(F)F)ccc1NC(=S)NC1CCCC1	Abeta yeast res 13µM
O=C(COc1ccc2ccccc2c1)N1c2ccccc2Sc2ccccc21	FUS yeast rescue inconclusive
CC(=O)N1CCN(C(C)=O)c2ccccc21	none (no result: FUS yeast rescue)
CCn1nc(C)c2c(-c3ccccc3)cc(=O)n(C(C)C(=O)NCCc3ccc(Cl)cc3)c21 (stereo unspecified)	TDP43 rescue 22µM, FUS yeast rescue inconclusive (no result: aSyn yeast inh)
CC1CCN(C(=O)CSc2ccc(-c3ccccc3)nn2)CC1	TDP43 rescue 17.8µM
COc1ccc(Nc2ncnc3c2nc2n3CCCC2)cc1Cl	TDP43 rescue 12.6µM (no result: aSyn yeast inh)
Cc1c(OCc2ccccc2)cccc1OCc1ccccc1	none
CCOC(=O)N1CCC(NC(=O)c2ccc3c(c2)N(Cc2ccccc2)C(=O)c2ccccc2S3(=O)=O)CC1	FUS yeast rescue inconclusive (no result: aSyn yeast inh)
COC(=O)c1scc(-c2ccc(C)cc2)c1S(=O)(=O)N1CCN(c2ccc(OC)cc2)CC1	FUS yeast rescue 22.4µM (no result: aSyn yeast inh)
O=C(NCc1nc2ccccc2[nH]1)C1=C[C@H](C2CCCCC2)C[C@H](OCc2ccc(CO)cc2)O1	FUS yeast rescue 20µM
CCOc1cc2sc(N3CCC(C(=O)NCCCN4CCCC4=O)CC3)nc2cc1Br	FUS yeast rescue inconclusive (no result: Abeta yeast res)
COc1ccc(CNC(=O)COCc2cc(-c3ccc4c(c3)OCO4)on2)cc1	none (no result: aSyn yeast inh)
O=C1N(Cc2ccccc2Cl)c2ccccc2C1(O)c1c[nH]c2ccccc12 (stereo unspecified)	TDP43 rescue 15.8µM, FUS yeast rescue inconclusive (no result: aSyn yeast inh)
COc1ccc(-c2ccc(CN3C(C(C)C)C(=O)N(Cc4cn(CCC5OCCO5)nn4)CCS3(=O)=O)cc2)cc1OC (stereo unspecified)	FUS yeast rescue inconclusive
O=C1CSC(=S)N1c1ccc(F)c(Cl)c1	Abeta yeast res inconclusive, TDP43 rescue 25.1µM
Cn1c(-c2ccccc2)c(CCO)c2ccccc21	TDP43 rescue inconclusive
Cc1ccc(-n2cc(-c3ccccc3)c3c(NC4CCCC4)ncnc32)cc1	TDP43 rescue 35µM (no result: aSyn yeast inh)
COC(=O)c1ccc2nc(-c3ccc(F)cc3)c(Cc3cccc(F)c3)n2c1	none
Cc1c(CCNC(=O)c2ccc(Br)o2)sc2nc(-c3ccc(Cl)cc3)nn12	TDP43 rescue inconclusive (no result: aSyn yeast inh)
CCOc1ccc(S(=O)(=O)NCC(c2cccs2)S(=O)(=O)c2ccc(C)cc2)cc1 (stereo unspecified)	TDP43 rescue 2.8µM (no result: aSyn yeast inh)
C=C(C)Cn1c(=S)[nH]c2ccccc2c1=O	TDP43 rescue 13µM
CCOc1ccc(C(=O)CC(C(=O)O)N2CCCCC2)cc1 (stereo unspecified)	TDP43 rescue 35µM
CCCn1c(S(=O)(=O)O)nc2ccccc21	none
Cc1cc(NCc2ccccc2)nc(-c2ccccc2O)n1	TDP43 rescue 11.2µM
CCCCC1(C)NC(=O)c2c(C)sc(C(=O)OCC)c2N1 (stereo unspecified)	TDP43 rescue 20µM
COc1ccc(C(=O)O/N=C2\C(=O)N(C)c3ccccc32)cc1	TDP43 rescue 3.98µM, aSyn yeast inh 5.62µM (no result: Abeta yeast res)
